Rows were chosen to be rich in hits. Some 2.4% of all compounds tested hit in one or more screens of this group.
Cruzain inh noDet: qHTS Assay for Promiscuous and Specific Inhibitors of Cruzain (without detergent). Potency, µM, usual class: inhibitors. purified cruzain, Z-FR-AMC fluorescence, no detergent. Cruzipain (Trypanosoma cruzi), P25779. AID 1476, 2009. actives 2.3% (n = 200,000); further: nearly all actives have a fitted effect of over 40% in size
Target sequence (P25779 123-467 limits assumed): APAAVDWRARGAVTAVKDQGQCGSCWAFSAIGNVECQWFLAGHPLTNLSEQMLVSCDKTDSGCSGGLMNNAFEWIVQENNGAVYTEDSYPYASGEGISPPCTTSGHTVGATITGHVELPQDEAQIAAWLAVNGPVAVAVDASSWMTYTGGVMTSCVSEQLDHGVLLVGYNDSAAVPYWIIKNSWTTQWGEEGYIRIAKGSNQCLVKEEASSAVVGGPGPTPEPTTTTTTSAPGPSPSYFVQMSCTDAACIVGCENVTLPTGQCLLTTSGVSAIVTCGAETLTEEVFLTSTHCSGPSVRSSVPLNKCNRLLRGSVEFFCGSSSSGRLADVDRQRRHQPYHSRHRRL
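Purified cruzain at 1.5 nM, pre-incubated 15 min with compound at room temperature in 100 mM sodium acetate pH 5.5, 5 mM DTT, 0.00005% Triton X-100. Reaction started with 2 uM Z-FR-AMC; AMC fluorescence increase over 60 s gives rate.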
Cruzain inh Det: qHTS Assay for Promiscuous and Specific Inhibitors of Cruzain (with detergent). Cruzipain (Trypanosoma cruzi), P25779. purified cruzain, Z-FR-AMC fluorescence, 0.01% Triton. Potency, µM, most hits filed as inhibitors. actives 0.43% (n = 200,000); further: nearly all actives have a fitted effect of over 40% in size
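Compounds were screened in titration against cruzain (1.5 nM) with 0.01% Triton X-100 to counter colloidal aggregation. Activity was the AMC fluorescence increase over 60 s after adding 2 uM Z-FR-AMC at pH 5.5.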
Numbers stand for hits; . = inactive; ? = inconclusive. The call rests on the fitted dose curve; in most records, active means well fitted curve in the direction sought with a large enough effect; inconclusive means small, poorly fitted or top-dose-only effect, or another doubt; inactive means no such curve, though single readings can be large; an effect the other way counts as inactive or inconclusive.

SMILES	Cruzain inh noDet	Cruzain inh Det
O=C(COc1cccc(Cl)c1)Nc1nc(-c2ccc(S(=O)(=O)N3CCOCC3)cc2)cs1	13µM	.
COc1ccccc1/C=C/c1nc(C#N)c(N2CCN(c3ccccc3)CC2)o1	.	.
COc1ccc(CCNC(=O)c2ccc3c(c2)N(Cc2ccc(C)cc2)CCS3)cc1OC	.	.
O=C(CN1C(=O)/C(=C\C=C\c2ccccc2)SC1=S)Nc1ccc(F)cc1	6.3µM	.
COc1c(C)cc(S(=O)(=O)Nc2cccc(-c3ccc(N4CCOCC4)nn3)c2)c(C)c1C	?	.
CCOc1ccc(C(=O)c2oc3ccccc3c2NC(=O)Cc2coc3ccc(CC)cc23)cc1	.	.
COc1cccc(-c2nc(N3CCN(c4ccccc4)CC3)c3ccccc3n2)c1O	10µM	.
CCSC[C@@H](N)C(=O)O	.	.
Nc1ncnc2c1nc(-c1ccccc1)n2[C@H]1O[C@@H](CO)[C@@H](O)[C@H]1O	.	.
O=S(=O)(c1ccccc1)N1CCC2(CC1)CN(c1ccccn1)C2	.	.
CCc1ccccc1NC(=O)CCC(=O)OCC(=O)c1ccc(-c2ccccc2)cc1	16µM	.
Cc1cc(C(=O)CSc2nc3ccccc3[nH]2)c(C)n1Cc1ccco1	25µM	.
O=C(NCc1ccc(Cl)cc1)c1ccc(Cn2cc(C(F)(F)F)ccc2=O)cc1	.	.
C=CCOC(=O)N[C@@H](CC(C)C)/C(C(=O)OC)=C(\C)NCc1ccccc1	.	.
Cc1ccc(O)c(C2=Nc3ccccc3N=C(c3ccco3)C2)c1	.	.
CCCN1CCN(c2ncc3c(n2)CCN(Cc2ccc(OC)c(OC)c2OC)C3)CC1	.	.
O=c1oc2c(CN3CCOCC3)c(O)ccc2c2c1CCCC2	?	28µM
Cc1cccc(C)c1NC(=O)c1oc2c(c1C)-c1nn(Cc3ccccc3)cc1CC2	.	.
COc1ccc(/C=C2/SC(=S)N(n3c(C)ccc3C)C2=O)cc1	25µM	.
CCCSc1nc(SCC(=O)NCc2ccccc2)c2c3c(sc2n1)COC(C)(C)C3	.	.
O=S(=O)(c1ccccc1)c1nnn2c1nc(NCc1ccccc1)c1sccc12	.	.
CCOc1ccc(S(=O)(=O)N2CCC(N3CCN(Cc4ccc(F)cc4)C(=O)C3=O)CC2)cc1	.	.
CN(Cc1c(O)ccc2c1oc(=O)c1ccccc12)C1CCCCC1	.	.
COc1ccc(OC)c2sc(N3CCN(C(=O)c4ccc5c(c4)CCCC5)CC3)nc12	.	.
CC1(C)CC(=O)c2c(oc3c(Cl)cc(NS(=O)(=O)c4ccc(Cl)cc4)cc23)C1	.	.
SMILES	Cruzain inh noDet	Cruzain inh Det
O=C(Nc1cccc(C(=O)N2CCN(c3ccc(F)cc3)CC2)c1)c1nsc2ccccc12	?	.
CS(=O)(=O)N(Cc1ccccc1)c1ccc(C(=O)Nc2ccc(Cl)cc2)cc1	.	.
CCOC(=O)c1c(C)oc2nc(C)nc(N3CCN(c4cccc(C(F)(F)F)c4)CC3)c12	.	.
CS(=O)(=O)N1CCc2cc(C(=O)Nc3ccc(Cl)c(C(F)(F)F)c3)ccc21	.	.
Cc1nn(Cc2ccc(Cl)c(Cl)c2)c(C)c1NC(=O)c1sc2ccccc2c1Cl	16µM	.
CCC(C(=O)NCCc1ccc(Cl)cc1)n1ccc2cc(S(=O)(=O)N3CCCCC3)ccc21 (stereo not drawn)	.	.
Cc1ccc(-c2cc3nc(-c4ccccc4)cc(N)n3n2)cc1	25.1µM	.
Cc1cc(-n2c(C)cc(C(=O)CN3C(=O)NC4(CCCCC4C)C3=O)c2C)no1 (stereo not drawn)	.	.
COc1cc2c(cc1NC(=O)COc1ccc3ccccc3c1)oc1ccccc12	10µM	.
CCN(C(=O)Cn1cnc2onc(-c3ccc(F)cc3)c2c1=O)c1cc(C)ccc1C	.	.
COC(=O)c1c(-c2cccs2)csc1NC(=O)COc1ccccc1	.	.
Cc1ccc(CSc2nnc3[nH]c(=O)cc(C)n23)cc1	.	.
c1cc2c3c(cccc3c1)NC1(CCCCC1)N2	7.94µM	.
CCOC(=O)Cn1c(=O)n(CC2CCCO2)c2nc(-c3ccc(CC)cc3)nc(C(N)=O)c21 (stereo not drawn)	.	.
Cc1cc(C)cc(OCC(=O)Nc2ccc(N3CCN(S(C)(=O)=O)CC3)cc2)c1	16µM	.
CN(C)c1ccccc1	.	.
COC(=O)c1c(-c2cccs2)csc1NC(=O)COc1c(C)ccc(C)c1C	25µM	.
Cc1cc(C(=O)CSc2nnc(-c3cccs3)o2)c(C)n1-c1ccccc1	25µM	.
CCc1ccc(C(=O)c2cn(CC(=O)Nc3ccc4c(c3)OCO4)c3cc(OC)c(OC)cc3c2=O)cc1	?	.
COc1ccc(C2/C=C\CN(C(=O)OCC3c4ccccc4-c4ccccc43)CC(=O)N2Cc2cccc(F)c2)cc1 (stereo not drawn)	25µM	.
Cn1c(-c2cccc(OCc3ccccc3)c2)nc2c1c(=O)[nH]c(=O)n2Cc1ccccc1	7.9µM	.
CC(Oc1ccc(-c2ccccc2)c(F)c1)c1ccn(S(=O)(=O)c2ccc(Cl)cc2)n1 (stereo not drawn)	?	.
CCC(=O)N1CCCc2cc(S(=O)(=O)N3CCC(C(=O)Nc4ccccc4CC)CC3)ccc21	.	.
CCN(C(=O)CSc1nc2cc(C(=O)OC)ccc2c(=O)n1Cc1ccco1)c1cccc(C)c1	.	.
COc1ccc(C(=O)CN2C(=O)N(c3cc(C)cc(C)c3)S(=O)(=O)c3ccccc32)cc1	?	.
SMILES	Cruzain inh noDet	Cruzain inh Det
Cc1ccc(NC(=O)c2ccc(Nc3c([N+](=O)[O-])cc([N+](=O)[O-])cc3[N+](=O)[O-])cc2)cc1	?	.
CCC(C)C(=O)Nc1nc(C)c(-c2csc(Nc3ccc(Cl)cc3)n2)s1 (stereo not drawn)	4µM	.
Cc1nc(-c2ccc(S(=O)(=O)N3CCN(c4cc(Cl)ccc4C)CC3)cc2)co1	.	.
Nc1c(N=Nc2ccc(-c3ccc(N=Nc4cc(S(=O)(=O)O)c5ccccc5c4N)cc3)cc2)cc(S(=O)(=O)O)c2ccccc12	?	2.8µM
CCOC(=O)c1c(NC(=O)C2c3ccccc3Oc3ccccc32)sc2c1CCC(CC)C2 (stereo not drawn)	.	.
Cc1cc(C)c(NC(=O)COC(=O)/C=C/c2cccc(C(F)(F)F)c2)c(C)c1	.	.
CC(C)(C)C(=O)CSc1nc2c(c(-c3cccs3)c1C#N)CCC2	25µM	.
O=C(Nc1ccc2nn(-c3ccccc3)nc2c1)c1ccc2c(c1)OCCO2	?	.
O=C1CN(C(=O)c2ccc(Cl)cc2Cl)C(c2ccc(F)cc2)c2cc(F)ccc2N1 (stereo not drawn)	.	.
CCOc1cccc2sc(N(Cc3cccnc3)C(=O)C3CCCCC3)nc12	?	.
Cc1nn(C(C)(C)C)c(OC(=O)c2c(F)cccc2F)c1Sc1ccccc1	.	.
COCCn1c(=NC(=O)CN2C(=O)CCC2=O)sc2cc(S(N)(=O)=O)ccc21	.	.
Cc1cc(N2CCC(C)CC2)nc2ccc(NC(=O)CCC(=O)N3CCN(c4cccc(C(F)(F)F)c4)CC3)cc12	?	13µM
Oc1c(/C=N/Nc2cccc3cccnc23)ccc2ccccc12	32µM	.
Cc1cc(C(=O)CN2C(=O)NC3(CCCCC3C)C2=O)c(C)n1Cc1cccs1 (stereo not drawn)	32µM	.
CCOc1cccc(C(=O)Nc2nc(-c3ccc(S(=O)(=O)N4CCOCC4)cc3)cs2)c1	?	.
Cc1ccc(Cl)cc1N1CCN(C(=O)c2c(C)oc3ncnc(N4CCCCC4)c23)CC1	.	.
CCOC(=O)c1cc(-c2ccccc2)sc1NC(=O)CN1C(=O)NC(CC)(c2ccccc2)C1=O (stereo not drawn)	10µM	.
COC(=O)c1cc(OC)c(OC)cc1NC(=O)c1ccc2c(c1)CCN2S(=O)(=O)c1ccccc1	.	.
